What all share (assay): qHTS profiling for inhibitors of Plasmodium falciparum proliferation (AID 504749); also: nearly all actives have a fitted effect of over 60% in size
Common to all, as to conditions: P. falciparum in erythrocytes, SYBR Green DNA, 72 h; series mostly up to 28.7 µM
For orientation: qHTS replaces the single test concentration by a dilution series.

The subject of one experiment is ATS189. A digest of the protocol: (§1)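 Three-day growth assay of blood-stage parasites in erythrocytes (0.3% parasitemia, 2.5% hematocrit) at 37 C, 5% CO2, quantified by SYBR Green DNA staining after overnight detergent lysis.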
For the next experiment, the system named is ATS95. A digest of the protocol:
as §1

The test system of another experiment is CP185. The method in brief:
as §1

For a further experiment, the system named is CP191. A digest of the protocol:
as §1

The next experiment relates to CP192. The method in brief: as §1
A further experiment relates to CP194. The method in brief:
as §1

Another experiment concerns CP201. The method in brief:
as §1

Another experiment relates to CP203. A digest of the protocol:
as §1

A further experiment has as its system CP211. A digest of the protocol: as §1
The subject of the next experiment is CP215. The method in brief: as §1
A further experiment has as its system CP217. A digest of the protocol: as §1
The test system of a further experiment is CP237. A digest of the protocol: as §1
A further experiment concerns CP238. The method in brief: as §1
For another experiment, the system named is CP247. The method in brief: as §1
The next experiment concerns CP250. A digest of the protocol: as §1
The next experiment relates to CP252. A digest of the protocol: as §1
A further experiment deals with CP256. The method in brief: as §1
The subject of the next experiment is CP262. The method in brief: as §1
Another experiment has as its system C2A. A digest of the protocol:
as §1

The next experiment relates to CP260. The method in brief: as §1

Results filed as inconclusive are left out. Activity calls are given as the source filed them. Calls follow the shape of the dose curve; as a rule, active = well fitted inhibition curve with a large enough effect; inconclusive = small, poorly fitted or top-dose-only effect; inactive = flat fitted curve, though single readings scatter.
Potency is read from the fitted curve at half-maximal effect.

In the case of `COC(=O)Nc1nc2ccc(C(=O)c3cccs3)cc2[nH]1`, the Potency entry in the experiment with ATS189, in the experiment with ATS95, in the experiment with CP185, in the experiment with CP191, in the experiment with CP192 and in the experiment with CP194 was “inactive” in each case. Besides, the Potency entry with CP201, with CP203, in the experiment with CP211, in the experiment on CP215, in the experiment on CP217 and in the experiment with CP237 was “inactive” in each case. For the same molecule, the Potency result in the experiment on CP238, in the experiment on CP247, in the experiment with CP250, in the experiment with CP252, in the experiment on CP256 and with CP262 was “inactive” in each case.

In the case of `COc1ccccc1OCCNCC(O)COc1cccc2[nH]c3ccccc3c12` (configuration not stated), the Potency in the experiment with ATS95 was 12.6 µM (active); in the experiment on C2A it was 10 µM (active); with CP237, 12.6 µM (active); in the experiment with CP256 it was 11.2 µM (active). The Potency entry in the experiment with CP192, in the experiment with CP201 and in the experiment on CP211 was “inactive” throughout.

For `Cn1ccc2cc3c(cc21)CCN3C(=O)Nc1cccnc1`, the Potency result with CP262 is “inactive”.

On to `CN(C)CCCN1c2ccccc2CCc2ccc(Cl)cc21`, for which the Potency entry in the experiment on C2A, in the experiment on CP185, in the experiment on CP201, in the experiment with CP211, in the experiment with CP238 and in the experiment with CP247 was “inactive” each time. Besides, the Potency result with CP250 and in the experiment on CP252 was “inactive” each time.

For the molecule `O=C(Nc1ccc([N+](=O)[O-])cc1Cl)c1cc(Cl)ccc1O`, the Potency entry in the experiment with C2A, in the experiment on CP185 and in the experiment with CP238 was “inactive” each time. The Potency in the experiment with CP191 was 0.891 µM (active); in the experiment with CP203, 0.478 µM (active); with CP215, 0.536 µM (active); in the experiment with CP237 it was 1.12 µM (active); in the experiment on CP260, 2.82 µM (active).

Take `O=C(c1ccc(OCCN2CCCCC2)cc1)c1c(-c2ccc(O)cc2)sc2cc(O)ccc12`: the Potency is 10 µM (active) in the experiment on C2A; 5.01 µM (active) with CP191; 9.53 µM (active) in the experiment on CP201; 16.9 µM (active) in the experiment on CP203; 19 µM (active) in the experiment on CP215; 3.55 µM (active) with CP237. Also, the Potency in the experiment on CP247 was 7.08 µM (active); in the experiment on CP260, 3.16 µM (active). Besides, in the experiment on CP262, the Potency entry is “inactive”.

With `COc1ccc(CCN(C)CCCC(C#N)(c2ccc(OC)c(OC)c2)C(C)C)cc1OC` (configuration not stated), the Potency entry with ATS189, in the experiment on ATS95, in the experiment on C2A, in the experiment with CP185, with CP191 and with CP192 was “inactive” each time. The Potency result with CP201, in the experiment with CP217, in the experiment with CP238, in the experiment on CP247, with CP250 and with CP252 was “inactive” each time. In addition, the Potency result in the experiment with CP256 and in the experiment on CP262 was “inactive” each time.

As for `CCOC(=O)Nc1ccc(NCc2ccc(F)cc2)nc1N`, the Potency in the experiment on ATS189 was 10 µM (active); in the experiment with CP191, 11.2 µM (active); in the experiment on CP217, 10 µM (active); with CP237, 10 µM (active); in the experiment with CP247, 12.6 µM (active); in the experiment with CP252, 8.91 µM (active). Further, the results for the Potency in the experiment with CP256, in the experiment with CP260 and with CP262 were 10 µM (active), 11.2 µM (active) and 12 µM (active), respectively. Further, the Potency result in the experiment on CP203 is “inactive”.

Consider `CN(C)C(=N)N=C(N)N`, for which the Potency entry in the experiment on ATS189, in the experiment on ATS95, in the experiment on C2A, with CP185, in the experiment on CP191 and in the experiment on CP201 was “inactive” each time. The Potency entry in the experiment with CP217, in the experiment with CP237, in the experiment with CP238, with CP247, in the experiment with CP250 and in the experiment on CP252 was “inactive” throughout. Besides, the Potency entry in the experiment on CP256 and with CP260 was “inactive” throughout.

For the molecule `COc1cc2c(c(OC)c1OC)-c1ccc(OC)c(=O)cc1[C@@H](NC(C)=O)CC2`, the Potency entry in the experiment with ATS189, in the experiment with ATS95, with C2A, in the experiment with CP185, in the experiment on CP191 and in the experiment on CP192 was “inactive” each time. Further, the Potency entry with CP194, with CP201, in the experiment with CP203, in the experiment with CP211, in the experiment on CP217 and in the experiment on CP237 was “inactive” each time. Also, the Potency entry in the experiment with CP238, with CP247, in the experiment on CP250, in the experiment on CP252, in the experiment with CP256 and in the experiment on CP260 was “inactive” throughout. In addition, the Potency result in the experiment with CP262 is “inactive”.

With `O=c1c(O)c(-c2ccc(O)c(O)c2)oc2cc(O)cc(O)c12`, the Potency in the experiment on CP215 is 13.5 µM (active); with CP247, 7.08 µM (active).

For the molecule `OCCN1CCN(CCCN2c3ccccc3Sc3ccc(C(F)(F)F)cc32)CC1`, the Potency in the experiment on ATS189 is 8.91 µM (active); with ATS95, 11.2 µM (active); with C2A it was 12.6 µM (active); in the experiment with CP185, 11.2 µM (active); in the experiment with CP191, 7.94 µM (active); in the experiment with CP194 it was 10.7 µM (active). Further, the Potency in the experiment on CP201 was 8.49 µM (active); with CP203, 13.5 µM (active); in the experiment with CP211 it was 7.57 µM (active); with CP215, 13.5 µM (active); with CP217, 10 µM (active); with CP237, 12.6 µM (active). Besides, the Potency was 8.91 µM (active) with CP238; 11.2 µM (active) in the experiment on CP247; 12.6 µM (active) in the experiment with CP250; 10 µM (active) with CP252; 3.16 µM (active) with CP256; 7.94 µM (active) in the experiment with CP260. Also, the Potency with CP262 was 5.36 µM (active).

For the molecule `CNCCCC12CCC(c3ccccc31)c1ccccc12`, the Potency result in the experiment on ATS189, with C2A, in the experiment with CP185, in the experiment on CP192, with CP201 and in the experiment on CP215 was “inactive” in each case. Besides, the Potency entry with CP217, in the experiment on CP238, in the experiment on CP247, with CP250, in the experiment on CP252 and with CP256 was “inactive” throughout. Further, the Potency entry with CP262 was “inactive”.

With `Cc1cc(C(C)(C)C)cc(C)c1CC1=NCCN1`, the Potency result in the experiment on ATS189, with ATS95, in the experiment on C2A, in the experiment with CP185, with CP191 and in the experiment on CP194 was “inactive” in each case. The Potency result in the experiment on CP201, in the experiment with CP203, in the experiment with CP211, in the experiment with CP215, in the experiment on CP217 and in the experiment with CP238 was “inactive” throughout. Also, the Potency entry in the experiment on CP247, in the experiment on CP250, with CP252, in the experiment on CP256, in the experiment on CP260 and with CP262 was “inactive” each time. Moreover, the Potency with CP237 was 3.98 µM (active).

On to `Nc1c2c(nc3ccccc13)CCCC2`, for which the Potency result in the experiment with C2A, in the experiment with CP201, in the experiment on CP217, with CP238, in the experiment on CP250 and in the experiment with CP252 was “inactive” in each case.

Turning to `CC[C@@]1(O)C(=O)OCc2c1cc1n(c2=O)Cc2cc3c(CN(C)C)c(O)ccc3nc2-1`, the Potency in the experiment with ATS95 was 3.16 µM (active); in the experiment on C2A, 8.91 µM (active); in the experiment on CP191, 8.91 µM (active); with CP194, 4.78 µM (active); in the experiment on CP203 it was 6.75 µM (active); in the experiment with CP211 it was 6.01 µM (active). In addition, the Potency was 6.01 µM (active) in the experiment on CP215, 8.91 µM (active) in the experiment on CP237, 4.47 µM (active) with CP250 and 6.31 µM (active) in the experiment with CP260.

Source of the values: PubChem BioAssay (NCATS).
